CtBP-E1A inh: CtBP/E1A binding inhibition; AlphaScreen GST-E1A/His-CtBP binding, 1536-well; stronger effect = lower value; activity change, % (concentration not given with the values); 340,000 tested, 0.49% active; in the data active means activity change below about -65%; inconclusive means mostly about -30% to -63%; further: on the % scale 0 is the no-effect control and ±100 the full control effect
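Homogeneous bead-based format: GST-tagged E1A captured on glutathione donor beads, His-tagged CtBP on nickel acceptor beads; compounds precede bead addition by 2 h at 37 °C.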
JMJD2A Tudor inh: inhibitors of human JMJD2A Tudor domain. O75164. AlphaScreen JMJD2A-Tudor / H3K4me3 peptide binding. Potency, µM (series often up to 114 µM), for the others: at the highest dose activity change, negative = inhibition, most hits filed as inhibitors. 390,000 tested, 4.4% active. AID 504339; further: potency means the concentration at half of the fitted maximal effect; on the % scale 0 is the no-effect control and ±100 the full control effect; nearly all actives have a fitted effect of over 50% in size
G9a block: G9a (human) methyltransferase inhibition | G9a H3K9 monomethylation, AlphaScreen, 2 h | Potency, µM (doses to about 102 µM), for the others: at the highest dose activity, negative = inhibition, most hits filed as inhibitors | 350,000 tested, 8.8% active; further: potency means the concentration at half of the fitted maximal effect; on the % scale 0 is the no-effect control and ±100 the full control effect; nearly all actives have a fitted effect of over 75% in size
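Using a bead-based AlphaScreen, monomethylated H3K9 product from 2 h room-temperature reactions (G9a 20 nM, peptide 500 nM, SAM 20 uM) was detected with 0.5 ug/mL rabbit anti-H3K9me1 antibody.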
HP1b binding inh: HP1-beta chromodomain-methylated histone interaction inhibition | P83916 | AID 540317 | AlphaScreen HP1-beta / biotin-H3K9me3 peptide binding | 390,000 tested, 0.56% active | Potency, µM (series often up to 114 µM), without a hit: at the top dose activity change, negative = inhibition, usual class: inhibitors; further: potency means the concentration at half of the fitted maximal effect; nearly all actives have a fitted effect of over 70% in size
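AlphaScreen: HP1-beta (50 nM) preformed 30 min with biotin-H3(1-18)K9me3 peptide (50 nM) in PBS pH 7.4, 0.01% Tween-20. Compound added for 30 min at RT, then streptavidin donor/nickel chelate acceptor beads (10 ug/mL) for 30 min.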
BAZ2B inh: BAZ2B (human) inhibition; Q9UIF8; AlphaScreen BAZ2B-H3K14Ac peptide displacement; Potency, µM (top dose mostly 114 µM), for inactives: at the highest dose activity change, negative = inhibition, actives largely listed as inhibitors; 360,000 tested, 4.4% active; further: potency means the concentration at half of the fitted maximal effect; on the % scale 0 is the no-effect control and ±100 the full control effect; nearly all actives have a fitted effect of over 60% in size
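BAZ2B (50 nM) with biotin-H3(5-23)K14Ac peptide (50 nM) in PBS pH 7.4, 0.01% Tween-20, preformed 30 min, then compound 30 min at room temperature; top concentration 110uM. AlphaScreen streptavidin donor/nickel chelate acceptor beads (10 ug/mL final), 20 min dark, signal read.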
Six1-Eya2 inh: inhibitors of human Six1/Eya2 interaction | AlphaScreen GST-Six1/His-Eya2 binding, biochemical; stronger effect = lower value | activity change, % (no concentration beside the values) | 360,000 tested, 0.56% active; in the data active means activity change below about -65%; inconclusive means mostly about -30% to -63%; further: on the % scale 0 is the no-effect control and ±100 the full control effect
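AlphaScreen luminescence read after one hour at 37 °C in darkness. Pin-transferred compounds met GST-Six1 and His-Eya2 protein (5X stock 250 nM/500 nM) plus glutathione donor and Ni-chelate acceptor beads (5X, 50 ug/mL).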
* hit, by the source's call; [ ] = dose if it differs, or a comment. In the library only some 10% were active in any assay of this set; here they are far more common. Unless noted, the call rests on the fitted dose curve; in most records, active means well fitted inhibition curve with a large enough effect; inconclusive means small, poorly fitted or top-dose-only effect; inactive means no such curve, though single readings can be large or run the other way.

How did CCN=C1SC(CC(=O)Nc2ccc3c(c2)OCO3)C(=O)N1CC (centres undefined) do in these assays?
CtBP-E1A inh: 0; JMJD2A Tudor inh: -10%; HP1b binding inh: 15%[57 µM]; BAZ2B inh: -9%; Six1-Eya2 inh: -9

What do the screens show for `O=C(NNC1=NCCC1)C1CC1`?
CtBP-E1A inh: -2; JMJD2A Tudor inh: -35%[57.1 µM]; G9a block: 13µM*; HP1b binding inh: -18%; BAZ2B inh: inconclusive; Six1-Eya2 inh: -3

How did CCC(C(=O)Nc1nccs1)(C(F)(F)F)C(F)(F)F do in these assays?
CtBP-E1A inh: 1; JMJD2A Tudor inh: -10%; G9a block: inconclusive; HP1b binding inh: 24%; BAZ2B inh: 56µM*; Six1-Eya2 inh: 1

How did Cc1ccccc1-n1nc2c(c1NC(=O)c1cccc(F)c1)CS(=O)C2 (centres undefined) do in these assays?
CtBP-E1A inh: 0; JMJD2A Tudor inh: -10%; G9a block: 50µM*; HP1b binding inh: 54%; BAZ2B inh: 9%; Six1-Eya2 inh: -3

Results for Cc1ccc(CNC(=O)Cn2c(=O)n(-c3ccc(Cl)cc3)c(=O)c3c(C)c(C)sc32)cc1 ?
JMJD2A Tudor inh: -3%; G9a block: 8%[59 µM]; HP1b binding inh: 25%; BAZ2B inh: -1%

What do the screens show for `Cc1ccc(C(=O)c2oc3ccc(Cl)cc3c2NC(=O)CN2CCN(C)CC2)cc1`?
JMJD2A Tudor inh: inconclusive; G9a block: 79µM*; HP1b binding inh: -9%[57 µM]; BAZ2B inh: 25µM*; Six1-Eya2 inh: -18

How did CCOC(=O)c1oc2c(c1C)-c1nn(Cc3cccc(Cl)c3)cc1CC2 do in these assays?
JMJD2A Tudor inh: 1%; G9a block: 29%[59 µM]; HP1b binding inh: 68%; BAZ2B inh: 3%

How did Cc1ccc(/C=N/n2c(-c3ccc(Cl)cc3)n[nH]c2=S)s1 do in these assays?
CtBP-E1A inh: 2; JMJD2A Tudor inh: inconclusive; G9a block: inconclusive; HP1b binding inh: 22%; BAZ2B inh: 1%; Six1-Eya2 inh: 0

Results for O=C1CC(Cc2ccccc2)C(=O)N1Cc1ccco1 (centres undefined) ?
CtBP-E1A inh: 2; JMJD2A Tudor inh: -20%; G9a block: 45µM*; HP1b binding inh: 16%; BAZ2B inh: -33%; Six1-Eya2 inh: -2

Results for CCN(CC)c1ccc(-n2c(C)cc(C=O)c2C)cc1 ?
CtBP-E1A inh: -22; JMJD2A Tudor inh: -7%[11.4 µM]; G9a block: 45µM*; HP1b binding inh: inconclusive; BAZ2B inh: inconclusive; Six1-Eya2 inh: inconclusive

How did O=C(C1CCN(S(=O)(=O)c2ccc(F)cc2)CC1)N1CC=C(c2ccccc2)CC1 do in these assays?
CtBP-E1A inh: -14; JMJD2A Tudor inh: -6%; G9a block: 14µM*; HP1b binding inh: 20%; BAZ2B inh: -3%; Six1-Eya2 inh: -5

How did Cc1cccc(NC(=O)c2ccccc2NC(=O)c2ccco2)c1 do in these assays?
CtBP-E1A inh: 4; JMJD2A Tudor inh: -1%; G9a block: 40µM*; HP1b binding inh: 26%; BAZ2B inh: inconclusive; Six1-Eya2 inh: 1

How did Cc1nc(N2CCOCC2)c2c(C(=O)N(C)Cc3ccccc3)c(C)oc2n1 do in these assays?
JMJD2A Tudor inh: -10%; G9a block: -22%[59 µM]; HP1b binding inh: 47%; BAZ2B inh: 13%[57.1 µM]

How did CCOC(=O)CCc1c(C)nc2c(-c3ccccc3)c(C)[nH]n2c1=O do in these assays?
JMJD2A Tudor inh: -5%; G9a block: inconclusive; HP1b binding inh: 25%; BAZ2B inh: -17%

What do the screens show for `CN(C)Cc1cc(C(C)(C)C)cc(C(C)(C)C)c1O`?
CtBP-E1A inh: -4; JMJD2A Tudor inh: -11%[11.4 µM]; G9a block: 7%[12.7 µM]; HP1b binding inh: 55%; BAZ2B inh: -1%; Six1-Eya2 inh: 4

What do the screens show for `COc1ccc(NC(=O)CSc2cn[nH]n2)cc1OC`?
CtBP-E1A inh: -4; JMJD2A Tudor inh: -4%; G9a block: 35µM*; HP1b binding inh: 33%; BAZ2B inh: 3%; Six1-Eya2 inh: -17

How did CN1CCN(S(=O)(=O)c2ccc(N(C)Cc3ccc(OC(F)F)cc3)c([N+](=O)[O-])c2)CC1 do in these assays?
CtBP-E1A inh: -18; JMJD2A Tudor inh: inconclusive; G9a block: 9%[0.501 µM]; HP1b binding inh: inconclusive; BAZ2B inh: 50µM*; Six1-Eya2 inh: inconclusive

How did COc1ccc(S(=O)(=O)N2CCOCC2)cc1C(=O)Nc1ccc(N2CCCCCC2)cc1 do in these assays?
CtBP-E1A inh: inconclusive; JMJD2A Tudor inh: 10µM*; HP1b binding inh: inconclusive; Six1-Eya2 inh: inconclusive

What do the screens show for `CCn1c(SC(C)C)nnc1C1CCN(S(=O)(=O)c2ccc(OC)cc2)CC1`?
CtBP-E1A inh: 5; JMJD2A Tudor inh: 45µM*; G9a block: inconclusive; HP1b binding inh: 54%; BAZ2B inh: -6%; Six1-Eya2 inh: 0

What do the screens show for `CCc1ccccc1NC(=O)CCC(=O)N1CC(C)Oc2ccc(C)cc21` (centres undefined)?
JMJD2A Tudor inh: -15%; G9a block: 1%[59 µM]; HP1b binding inh: 22%; BAZ2B inh: 1%

What do the screens show for `CC(=O)C1=C(O)C(=O)N(c2ccc(Br)cn2)C1c1ccc(Br)cc1` (centres undefined)?
JMJD2A Tudor inh: 22µM*; G9a block: 56µM*; HP1b binding inh: -13%; BAZ2B inh: inconclusive; Six1-Eya2 inh: 2

How did CC(C)(C)c1cn(-c2ccc(F)cc2)c(=S)[nH]1 do in these assays?
CtBP-E1A inh: 0; JMJD2A Tudor inh: 25µM*; G9a block: 1.4µM*; HP1b binding inh: 23%; BAZ2B inh: -7%; Six1-Eya2 inh: -6

How did Cc1ccccc1NC(=O)Nc1ccc2nc(N3CCN(C)CC3)cc(C)c2c1 do in these assays?
JMJD2A Tudor inh: -16%; G9a block: -8%[59 µM]; HP1b binding inh: 1%; BAZ2B inh: 10%[57.1 µM]

How did O=C(Nc1ccc2nn(-c3ccccc3)nc2c1)c1ccc(-c2cccc(Cl)c2)o1 do in these assays?
JMJD2A Tudor inh: -22%; G9a block: 14µM*; HP1b binding inh: 84%; BAZ2B inh: -15%

Results for COc1ccccc1Nc1cc(C(=O)N2CCc3ccccc3C2)c2ccccc2n1 ?
G9a block: 9%; BAZ2B inh: -12%

How did O=C(CSc1nnc(CNC(=O)c2ccc(F)cc2)o1)Nc1nccs1 do in these assays?
CtBP-E1A inh: -87*; JMJD2A Tudor inh: -35%; HP1b binding inh: 35%; BAZ2B inh: 79µM*; Six1-Eya2 inh: -88*

How did Cn1c(CCNC(=O)c2ccco2)nc2cc(NC(=O)COc3ccc(Cl)cc3)ccc21 do in these assays?
JMJD2A Tudor inh: -14%; G9a block: inconclusive; HP1b binding inh: 39%; BAZ2B inh: -1%
